# In PubChem BioAssay (NCI):
# This is part of a sample that, as a whole, favours compounds with a hit. Of some 83,000 tested, about 20% had one in any assay.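 How to read the values: 0–100, growth inhibition (40 = 60% inhibited); 0, no net growth; -100 to 0, cell death (-40 = 40% of starting cells died; -100 = all dead).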 Values without a mark were called inactive. Active and inactive are the calls of the source.
# Test system: SK-OV-3 ovarian
# Assay: NCI-60 one-dose screen, 48 h (100 = growth as untreated, 0 = no growth, -100 = all killed)
# Conditions: 10 µM unless noted
# Experimental: Growth inhibition of the SK-OV-3 human tumor cell line is measured as a screen for anti-cancer activity. Cells are grown in 96 well plates and exposed to the test compound for 48 hours. Compounds are tested at a single concentration, which is 10^-5 M for most compounds. The reported endpoint is percent growth (GI% or GIPRCNT), where numbers from 0 - 100% represent growth inhibition, and numbers from -100% - 0 represent cell death. For example, a value of 40 represents 60% growth inhibition. A value of 0 means no net growth occurred over the course of the experiment. A value of -40 indicates 40% of cells at the beginning of the experiment died by the end of the experiment. A value of -100 means all cells are dead at the end of the experiment.
# NCI-60 Human Tumor Cell Lines Screen was performed using the standard one-dose NCI protocol, which is described in more detail at https://dtp.cancer.gov/discovery_development/nci-60/default.htm.
# Compounds with GIPRCNT values below 10 were considered active. Activity score was based on GIPRCNT using the following formula: […]
# Score is 0 for GIPRCNT values of 100 or above, 50 for GIPRCNT values of 0, and 100 for GIPRCNT values of -100.
row,SMILES,growth
1,Cc1ccc[n+](CCC(N)=O)c1,94.7%
2,NC(CO)(CO)c1ccccc1,105%
3,CC(=O)O[C@H]1CC[C@]2(C)C3=C(C(=O)C[C@H]2C1(C)C)[C@]1(C)CC[C@H]([C@H](C)CCC(=O)O)[C@@]1(C)CC3=O,99.3%
4,Nc1nc(Cl)cc(Cl)n1,91.1%
5,CN1C(=O)NC(c2ccc(Cl)cc2)(c2ccc(Cl)cc2)C1=O,115%
6,O=C(O)Cc1ccccn1,104%
7,Cc1cc(CO)c(O)c(CO)c1,106%
8,NCC(O)C(O)C(O)C(O)CO (stereo not given),86.1%
9,Nc1ccc(F)cc1F,116%
10,CCN(CC)CCN1CNC(=S)NC1,108%
11,CSCC[C@@H]1C(=O)N(C)[C@H](C(C)(C)C)N1C(=O)c1ccccc1,113%
12,Oc1cccnc1CN1CCCC1,103%
13,CCCCCCCCCCCCCCCCOc1ccccc1NC(=O)CC(C)=O,111%
14,CCCCCCCCCCCCCCCCCC(=O)NCCNC(=O)CCCCCCCCCCCCCCCCC,84.5%
15,CCNCC(C)(C)O,110%
16,NC(CCl)=NCC12CC3CC(CC(C3)C1)C2,24.2%
17,Cc1ccc(C)c(CCO)c1,100%
18,O=C(O)Cc1cccc2ccccc12,103%
19,Nc1ccc2ccccc2c1-c1c(N)ccc2ccccc12,30.8%
20,COc1ccc(C2CCCCC2=O)cc1 (stereo not given),103%

row,SMILES,growth
1,CCCCCC/C=C\CCCCCCCCCc1cc(O)cc(OC)c1O,6.17% (active)
2,C=C(OC(C)=O)c1ccccc1,96%
3,CC(=O)Nc1ncc(S(=O)(=O)c2ccc([N+](=O)[O-])cc2)s1,94%
4,O=C(OCc1ccccc1)n1nnc2ccccc21,112%
5,Cc1c(-c2ccc(C3CCCCC3)cc2)nc2ccc(F)cc2c1C(=O)O,58.2%
6,CCNc1ncnc2[nH]ncc12,109%
7,Cc1ccc2[nH]c3ccccc3c2c1,113%
8,CCOP(=O)(OCC)/C(=C\N1C(=O)CC(=O)NC1=S)C(=O)OC,104%
9,COC1OC(CO)C(OC)C(O)C1O (stereo not given),105%
10,CC(=O)C1C(=O)C(=O)N(c2cccc([N+](=O)[O-])c2)C1=O (stereo not given),102%
11,O=C1NCC2CCCC1C2 (stereo not given),110%
12,O=C(Nc1ccc([N+](=O)[O-])cc1)C(=O)Nc1ccc([N+](=O)[O-])cc1,93.5%
13,O=C(NCc1ccccc1)/C(=C/c1ccccc1)NC(=O)c1ccccc1,102%
14,CC12CCC3c4ccc(O)cc4CCC3C1CCC2=O (stereo not given),117%
15,O=C(c1ccccc1O)N1CCCC1,95.8%
16,COc1ccc(C(=O)C(=O)c2ccccc2)cc1,103%
17,C=CC1=NC(C)(C)CC(C)O1 (stereo not given),108%
18,CCCCOC(=O)c1ccc(NC(=O)CCl)cc1,105%
19,O=C(c1cccc(C(=O)c2ccc3c4c(cccc24)C(=O)N(c2ccccc2)C3=O)c1)c1ccc2c3c(cccc13)C(=O)N(c1ccccc1)C2=O,102%
20,O=c1[nH]c(=O)c2cc(Cl)cc(Cl)c2[nH]1,118%
